The record followed here is PubChem BioAssay (EPA / NIEHS).

Molecules are shown by their SMILES. Several values for one entry are separate records, joined by “and”; a condition that tells them apart may be missing. Equal values may be shown once. Results filed as inconclusive are left out. A structure can be active in one record and inactive in another. Activity calls are given as the source filed them. Rule for the calls, unless noted: active = hit-call score of the fitted dose curve at least 0.9, where 1 is the maximum; inactive = score below 0.9.

Test [1] in a line: BSK_4H_Eotaxin3: BioMAP Diversity Plus: 4H Assay for Eotaxin 3 Biomarker Activity (AID 2283000).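 For outcome: CCL26 protein level quantified by ELISA in parallel with SRB cytotoxicity check.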 The note with it: primary human endothelial cells (HUVEC); actives raise or lower the signal. Put shortly:
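Endothelial primary cells (human umbilical vein) exposed to compound for 24 h. ELISA detection of Eotaxin-3.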

For test [2], the target named is human Peroxisome Proliferator-activated Receptor alpha (PPARa), PPARA (gene 5465) (UniProt Q07869). Put plainly: ATG_PPARa_TRANS: Attagene TRANS-FACTORIAL HepG2 Assay for human Peroxisome Proliferator-activated Receptor alpha (PPARa) (AID 2283001; active = hit-call score of the fitted dose curve at least 0.9, where 1 is the maximum;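 for AC50: potency for gain of reporter signal over DMSO so agonist or activator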). Put shortly:
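Transfected HepG2 cells treated with test chemical for 24 h. RNA isolated, reverse-transcribed with oligo(dT), PCR-amplified, FAM-labelled and HpaI-digested. Fragments sized by capillary electrophoresis; gain-of-signal fit relative to DMSO.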

For test [3], the target named is human Peroxisome Proliferator-activated Receptor delta (PPARd), PPARD (gene 5467) (UniProt Q03181). Put plainly: ATG_PPARd_TRANS: Attagene TRANS-FACTORIAL HepG2 Assay for human Peroxisome Proliferator-activated Receptor delta (PPARd) (AID 2283002; active = hit-call score of the fitted dose curve at least 0.9, where 1 is the maximum). In short, it runs like this:
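Read-out is induced reporter mRNA, quantified by RT-PCR with fluorescent labelling and capillary electrophoresis after 24 h dosing. Cells are HepG2 transiently carrying multiple GAL4-UAS reporter units driven by exogenous NR-GAL4 chimeras; DMSO serves as baseline.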

Read-out in test [4]: Intercellular Adhesion Molecule 1 (ICAM1), ICAM1 (gene 3383)
Put plainly: BSK_3C_ICAM1: BioMAP Diversity Plus: 3C Assay for Intercellular Adhesion Molecule 1 (ICAM1) Biomarker Activity (AID 2283003). The conditions noted are these: primary human endothelial cells (HUVEC); actives raise or lower the signal. In short, it runs like this: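 Using DMSO as baseline, bidirectional curve fitting was applied to ICAM-1 ELISA signals from HUVEC in the 3C system, measured 24 h after compound addition.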

Test [5] concerns the target human Retinoic Acid Receptor beta (RARb), RARB (gene 5915) (UniProt P10826). Description: ATG_RARb_TRANS: Attagene TRANS-FACTORIAL HepG2 Assay for human Retinoic Acid Receptor beta (AID 2283004; active = hit-call score of the fitted dose curve at least 0.9, where 1 is the maximum). Put shortly:
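HepG2, transient MRTU transfection, NR–Gal4 chimera, 24 h treatment; RT-PCR plus CE fluorescence detection of reporter mRNA; gain of signal vs DMSO.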

Test [6] concerns the target Retinoic acid receptor alpha (Homo sapiens) (UniProt P10276). Description: ATG_RARa_TRANS: Attagene TRANS-FACTORIAL HepG2 Assay for human Retinoic Acid Receptor alpha (RARa) (AID 2283005; active = hit-call score of the fitted dose curve at least 0.9, where 1 is the maximum). Put shortly:
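Reporter transcripts, measured by RT-PCR with fluorescent labeling and capillary electrophoresis after 24 h dosing, reflect activity of an exogenous human RARa–GAL4 fusion in transiently transfected HepG2. Fitted for increase relative to DMSO.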

Test [7] in a line: BSK_3C_Proliferation: Cell Proliferation Assessment in the BioMAP Diversity Plus: 3C Assay (AID 2283006).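 For AC50: potency may reflect either rise or fall in cell number versus DMSO.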 The note with it: primary human endothelial cells (HUVEC). Put shortly:
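Measured here: sulforhodamine B (0.1%) staining of TCA-fixed sub-confluent umbilical vein endothelial cultures 48 h post-dosing, absorbance 560 nm. DMSO served as negative control and baseline; both signal gain and loss were modelled.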

Test [8] has as its target Peroxisome proliferator-activated receptor gamma (Homo sapiens) (UniProt P37231). Put plainly: ATG_PPARg_TRANS: Attagene TRANS-FACTORIAL HepG2 Assay for human Peroxisome Proliferator-activated Receptor-gamma (PPARg) (AID 2283007; active = hit-call score of the fitted dose curve at least 0.9, where 1 is the maximum). In short, it runs like this:
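A TRANS-format multiplexed reporter assay measures activity of an exogenous chimeric NR-Gal4 protein in HepG2 cells. After 24 h of chemical exposure, reporter transcripts are amplified, fluorescently labelled and sized by capillary electrophoresis, with gain of signal scored against DMSO.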

Test [9] addresses Nuclear receptor subfamily 1 group I member 2 (Homo sapiens) (UniProt O75469). Put plainly: ATG_PXR_TRANS: Attagene TRANS-FACTORIAL HepG2 Assay for human Pregnane X Receptor (PXR) (AID 2283008; active = hit-call score of the fitted dose curve at least 0.9, where 1 is the maximum). Put shortly: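 Transactivation by exogenous PXR–GAL4 fusion measured as reporter transcript induction after 24 h compound treatment of transfected human HepG2 cells. Read-out via RT-PCR and capillary electrophoresis of labelled fragments, fitted upward relative to DMSO.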

The target in test [10] is Retinoic acid receptor RXR-alpha (Homo sapiens) (UniProt P19793). Put plainly: ATG_RXRa_TRANS: Attagene TRANS-FACTORIAL HepG2 Assay for human Retinoid X Receptor alpha (RXRa) (AID 2283012; active = hit-call score of the fitted dose curve at least 0.9, where 1 is the maximum). In short, it runs like this:
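Chimeric NR-GAL4 trans-activation in HepG2, 24 h treatment; reporter transcripts quantified by fluorescence on capillary electrophoresis, analysed for upward change from DMSO.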

The target of test [11] is human Thyroid Receptor alpha (THRa1), THRA (gene 7067) (UniProt P10827). Description: ATG_THRa1_TRANS: Attagene TRANS-FACTORIAL HepG2 Assay for human Thyroid Receptor alpha (THRa1) (AID 2283014; active = hit-call score of the fitted dose curve at least 0.9, where 1 is the maximum). Put shortly:
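First, HepG2 cells receive multiple GAL4-UAS reporter units and the chimeric receptor. They are then dosed for 24 h, after which RNA is reverse-transcribed, amplified, labelled, HpaI-cut and sized by capillary electrophoresis; gain relative to DMSO is scored.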

Read-out in test [12]: Interleukin-1 alpha (IL1a), IL1A (gene 3552)
Put plainly: BSK_BE3C_IL1a: BioMAP Diversity Plus: BE3C Assay for Interleukin-1 alpha (IL1a) Biomarker Activity (AID 2283016). The note with it: primary human bronchial epithelial cells; actives raise or lower the signal. In short, it runs like this: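 Measured in human lung primary bronchial epithelial cells: IL-1a by ELISA at 24 h after dosing, with bidirectional fitting against DMSO.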

Read-out in test [13]: Monocyte Chemoattractant Protein-1 (MCP1), CCL2 (gene 6347)
Description: BSK_3C_MCP1: BioMAP Diversity Plus: 3C Assay for Monocyte Chemoattractant Protein-1 (MCP1) Biomarker Activity (AID 2283017). The note with it: primary human endothelial cells (HUVEC); actives raise or lower the signal. Put shortly: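 Endothelial cells from human umbilical vein are dosed with chemical, cultured 24 h, then assayed for MCP-1 by ELISA; both increases and decreases are modelled against DMSO controls.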

Read-out in test [14]: Monocyte Chemoattractant Protein-1 (MCP1), CCL2 (gene 6347)
Put plainly: BSK_4H_MCP1: BioMAP Diversity Plus: 4H Assay for Monocyte Chemoattractant Protein-1 (MCP1) Biomarker Activity (AID 2283018). The note with it: primary human endothelial cells (HUVEC); actives raise or lower the signal. In short, it runs like this:
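Primary human umbilical vein endothelium is exposed to chemical for 24 h before MCP-1 is assayed by ELISA. Concentration-response fitted bidirectionally relative to DMSO.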

Read-out in test [15]: Human Leukocyte Antigen - DR isotype (HLADR), HLA-DRA (gene 3122)
Description: BSK_3C_HLADR: BioMAP Diversity Plus: 3C Assay for Human Leukocyte Antigen - DR isotype (HLADR) Biomarker Activity (AID 2283019).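 For outcome: ELISA of cell-surface HLA-DR on HUVEC 24 h after dosing.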 The conditions noted are these: primary human endothelial cells (HUVEC); actives raise or lower the signal. In short, it runs like this: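 Endothelial cells from human umbilical vein are treated with test chemical; after 24 h, HLA-DR levels are measured by ELISA. Data are fitted in both directions using DMSO as the baseline.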

Read-out in test [16]: Interleukin-8 (IL8), CXCL8 (gene 3576)
Description: BSK_3C_IL8: BioMAP Diversity Plus: 3C Assay for Interleukin-8 (IL8) Biomarker Activity (AID 2283020). The conditions noted are these: primary human endothelial cells (HUVEC); actives raise or lower the signal. In short, it runs like this:
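Using DMSO-treated wells as the baseline, bidirectional curve fitting was applied to ELISA-measured IL-8 from human umbilical vein endothelial cultures sampled 24 h after compound addition.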

Read-out in test [17]: Monokine induced gamma interferon (MIG), CXCL9 (gene 4283)
Description: BSK_3C_MIG: BioMAP Diversity Plus: 3C Assay for Monokine induced gamma interferon (MIG) Biomarker Activity (AID 2283021).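 For AC50: MIG protein level measured by immunoassay in the treated endothelial cultures.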 The note with it: primary human endothelial cells (HUVEC); actives raise or lower the signal. Put shortly:
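ELISA-measured MIG in dosed HUVEC 3C cultures at 24 h, analysed by bidirectional fitting with DMSO defining baseline activity.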

Test [18] concerns the target human RAR-related Orphan Receptor gamma (RORg), RORC (gene 6097) (UniProt P51449). Description: ATG_RORg_TRANS: Attagene TRANS-FACTORIAL HepG2 Assay for human RAR-related Orphan Receptor gamma (RORg) (AID 2283011; active = hit-call score of the fitted dose curve at least 0.9, where 1 is the maximum). In short, it runs like this: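 Activity is scored as increase in GAL4-UAS reporter mRNA over DMSO, detected by fluorescent RT-PCR and capillary electrophoresis in HepG2 cells transiently expressing a RORg-Gal4 chimera, 24 h after dosing.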

Read-out in test [19]: E-selectin (Homo sapiens) (UniProt P16581)
Description: BSK_3C_Eselectin: BioMAP Diversity Plus: 3C Assay for Eselectin Biomarker Activity (AID 2283015).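 Note: cell surface E-selectin protein quantified by ELISA 24 h after dosing.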 The note with it: primary human endothelial cells (HUVEC); actives raise or lower the signal. In short, it runs like this: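 Human vascular endothelium from umbilical vein is exposed to test chemicals for 24 h. E-selectin levels are read by ELISA and compared with DMSO controls.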

Test [20] concerns the target human Retinoid X Receptor beta (RXRb), RXRB (gene 6257) (UniProt P28702). Put plainly: ATG_RXRb_TRANS: Attagene TRANS-FACTORIAL HepG2 Assay for human Retinoid X Receptor beta (RXRb) (AID 2283013; active = hit-call score of the fitted dose curve at least 0.9, where 1 is the maximum). Put shortly:
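After a 24 h incubation with test chemical, transfected HepG2 cells carrying NR-Gal4 fusions and GAL4-UAS reporter transcription units yield RNA whose reporter cDNA is FAM-labelled, HpaI-cut and sized by capillary electrophoresis; increases over DMSO are scored.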

Sequence of human Retinoid X Receptor beta (RXRb), RXRB (gene 6257) (P28702 whole entry, looked up, the tested form may be a part): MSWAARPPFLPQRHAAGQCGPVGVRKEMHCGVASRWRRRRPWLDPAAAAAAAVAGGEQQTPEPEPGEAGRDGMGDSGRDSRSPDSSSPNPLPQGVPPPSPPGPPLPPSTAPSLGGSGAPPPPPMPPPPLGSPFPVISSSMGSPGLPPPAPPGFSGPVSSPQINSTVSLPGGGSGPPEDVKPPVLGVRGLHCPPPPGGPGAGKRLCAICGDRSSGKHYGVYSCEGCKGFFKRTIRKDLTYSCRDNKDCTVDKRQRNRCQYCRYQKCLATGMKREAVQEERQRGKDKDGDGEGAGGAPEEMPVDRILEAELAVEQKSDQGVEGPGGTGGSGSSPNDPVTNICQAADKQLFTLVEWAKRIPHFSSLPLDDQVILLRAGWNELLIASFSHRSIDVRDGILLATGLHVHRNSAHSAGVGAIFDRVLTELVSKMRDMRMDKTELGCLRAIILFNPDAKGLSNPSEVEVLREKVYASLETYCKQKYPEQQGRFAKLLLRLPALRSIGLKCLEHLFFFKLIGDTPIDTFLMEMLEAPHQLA
Sequence of E-selectin (Homo sapiens) (P16581 whole entry, looked up): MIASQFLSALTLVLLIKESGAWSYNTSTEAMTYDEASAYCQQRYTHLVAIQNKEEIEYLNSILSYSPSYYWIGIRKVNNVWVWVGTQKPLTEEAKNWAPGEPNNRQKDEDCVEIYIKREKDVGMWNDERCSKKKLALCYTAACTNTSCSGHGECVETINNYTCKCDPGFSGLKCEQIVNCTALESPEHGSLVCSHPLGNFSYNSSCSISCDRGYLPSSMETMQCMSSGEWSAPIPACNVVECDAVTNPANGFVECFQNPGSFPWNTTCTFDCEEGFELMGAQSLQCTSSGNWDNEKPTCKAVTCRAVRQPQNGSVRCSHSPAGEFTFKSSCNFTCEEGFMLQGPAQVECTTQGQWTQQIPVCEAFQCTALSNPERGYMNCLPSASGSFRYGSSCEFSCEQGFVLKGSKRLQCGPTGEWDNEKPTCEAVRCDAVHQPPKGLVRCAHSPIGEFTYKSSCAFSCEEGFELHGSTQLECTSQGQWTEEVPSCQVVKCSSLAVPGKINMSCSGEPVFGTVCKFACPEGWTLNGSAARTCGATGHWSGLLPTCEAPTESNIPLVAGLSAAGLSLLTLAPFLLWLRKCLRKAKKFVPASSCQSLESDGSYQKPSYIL
Sequence of human Peroxisome Proliferator-activated Receptor alpha (PPARa), PPARA (gene 5465) (Q07869 whole entry, looked up, the tested form may be a part): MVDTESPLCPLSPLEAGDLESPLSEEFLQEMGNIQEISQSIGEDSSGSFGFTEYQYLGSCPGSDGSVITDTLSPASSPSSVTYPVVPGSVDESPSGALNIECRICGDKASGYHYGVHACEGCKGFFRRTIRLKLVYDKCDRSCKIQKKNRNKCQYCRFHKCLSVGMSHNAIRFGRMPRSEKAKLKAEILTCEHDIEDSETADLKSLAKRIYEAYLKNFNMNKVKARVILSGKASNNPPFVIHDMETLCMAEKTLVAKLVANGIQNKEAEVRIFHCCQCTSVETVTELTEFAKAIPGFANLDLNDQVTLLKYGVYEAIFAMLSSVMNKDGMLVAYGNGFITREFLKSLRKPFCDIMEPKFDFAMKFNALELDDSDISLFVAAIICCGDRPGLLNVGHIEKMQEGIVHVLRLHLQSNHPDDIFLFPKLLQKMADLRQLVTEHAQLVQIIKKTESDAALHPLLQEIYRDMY
Sequence of human Retinoic Acid Receptor beta (RARb), RARB (gene 5915) (P10826 whole entry, looked up, the tested form may be a part): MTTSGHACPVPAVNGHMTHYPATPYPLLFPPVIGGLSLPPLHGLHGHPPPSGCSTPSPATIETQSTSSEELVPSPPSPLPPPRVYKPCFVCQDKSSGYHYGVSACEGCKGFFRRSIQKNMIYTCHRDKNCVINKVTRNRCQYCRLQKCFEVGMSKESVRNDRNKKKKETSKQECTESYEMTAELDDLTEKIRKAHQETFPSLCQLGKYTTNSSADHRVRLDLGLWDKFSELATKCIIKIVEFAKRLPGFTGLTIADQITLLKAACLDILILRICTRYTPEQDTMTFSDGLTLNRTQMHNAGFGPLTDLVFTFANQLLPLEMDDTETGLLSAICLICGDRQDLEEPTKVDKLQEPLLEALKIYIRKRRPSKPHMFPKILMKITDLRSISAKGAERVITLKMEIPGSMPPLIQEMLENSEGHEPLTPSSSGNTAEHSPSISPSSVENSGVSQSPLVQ
Sequence of Retinoic acid receptor RXR-alpha (Homo sapiens) (P19793 whole entry, looked up, the tested form may be a part): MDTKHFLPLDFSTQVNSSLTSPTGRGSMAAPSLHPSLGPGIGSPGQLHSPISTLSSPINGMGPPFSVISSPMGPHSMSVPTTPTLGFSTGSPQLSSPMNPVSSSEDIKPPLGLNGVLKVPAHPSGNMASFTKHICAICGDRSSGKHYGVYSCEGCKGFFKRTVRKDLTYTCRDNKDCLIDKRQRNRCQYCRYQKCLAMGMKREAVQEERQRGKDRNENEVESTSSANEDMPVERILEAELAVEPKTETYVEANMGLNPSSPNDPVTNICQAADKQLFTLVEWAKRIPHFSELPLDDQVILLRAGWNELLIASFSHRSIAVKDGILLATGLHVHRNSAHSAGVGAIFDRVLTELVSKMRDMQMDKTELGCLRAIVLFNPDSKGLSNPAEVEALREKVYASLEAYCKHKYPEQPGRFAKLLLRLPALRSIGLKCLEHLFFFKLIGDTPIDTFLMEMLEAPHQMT
Sequence of human Peroxisome Proliferator-activated Receptor delta (PPARd), PPARD (gene 5467) (Q03181 whole entry, looked up, the tested form may be a part): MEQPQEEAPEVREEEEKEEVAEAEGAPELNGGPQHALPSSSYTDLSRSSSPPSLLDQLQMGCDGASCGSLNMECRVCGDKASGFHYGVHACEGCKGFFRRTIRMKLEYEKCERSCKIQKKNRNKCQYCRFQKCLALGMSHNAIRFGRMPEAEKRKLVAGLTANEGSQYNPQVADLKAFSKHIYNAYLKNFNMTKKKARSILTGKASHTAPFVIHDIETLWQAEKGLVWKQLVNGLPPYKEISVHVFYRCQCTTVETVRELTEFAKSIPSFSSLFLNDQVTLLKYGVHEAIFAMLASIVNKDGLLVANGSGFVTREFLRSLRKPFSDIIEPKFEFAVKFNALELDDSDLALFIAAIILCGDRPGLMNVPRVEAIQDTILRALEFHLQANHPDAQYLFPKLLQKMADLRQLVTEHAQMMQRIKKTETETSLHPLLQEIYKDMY
Sequence of human RAR-related Orphan Receptor gamma (RORg), RORC (gene 6097) (P51449 whole entry, looked up, the tested form may be a part): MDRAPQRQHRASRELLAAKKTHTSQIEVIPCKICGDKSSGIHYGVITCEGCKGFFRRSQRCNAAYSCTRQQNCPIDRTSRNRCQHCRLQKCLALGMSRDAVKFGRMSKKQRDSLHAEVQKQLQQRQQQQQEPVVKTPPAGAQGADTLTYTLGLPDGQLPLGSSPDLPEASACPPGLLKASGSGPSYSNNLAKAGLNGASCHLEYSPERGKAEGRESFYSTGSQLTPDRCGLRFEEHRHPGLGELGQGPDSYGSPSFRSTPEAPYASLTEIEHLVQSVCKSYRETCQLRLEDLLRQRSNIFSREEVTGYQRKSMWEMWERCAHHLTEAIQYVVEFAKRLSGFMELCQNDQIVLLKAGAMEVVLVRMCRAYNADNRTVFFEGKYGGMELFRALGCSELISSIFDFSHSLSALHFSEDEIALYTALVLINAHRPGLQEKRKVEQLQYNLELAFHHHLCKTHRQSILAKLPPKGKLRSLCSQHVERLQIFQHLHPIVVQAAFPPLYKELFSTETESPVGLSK
Sequence of Retinoic acid receptor alpha (Homo sapiens) (P10276 whole entry, looked up, the tested form may be a part): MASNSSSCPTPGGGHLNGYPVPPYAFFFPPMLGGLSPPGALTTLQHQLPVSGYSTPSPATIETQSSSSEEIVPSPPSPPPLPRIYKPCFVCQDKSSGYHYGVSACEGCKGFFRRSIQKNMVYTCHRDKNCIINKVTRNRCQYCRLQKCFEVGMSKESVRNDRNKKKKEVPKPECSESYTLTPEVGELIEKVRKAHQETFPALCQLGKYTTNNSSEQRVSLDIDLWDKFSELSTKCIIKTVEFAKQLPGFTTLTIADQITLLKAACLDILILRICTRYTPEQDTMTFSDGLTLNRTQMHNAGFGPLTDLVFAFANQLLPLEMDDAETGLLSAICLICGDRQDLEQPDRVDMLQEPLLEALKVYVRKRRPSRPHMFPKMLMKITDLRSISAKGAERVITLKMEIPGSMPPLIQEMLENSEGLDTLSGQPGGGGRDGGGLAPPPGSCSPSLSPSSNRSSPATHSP
Sequence of Peroxisome proliferator-activated receptor gamma (Homo sapiens) (P37231 whole entry, looked up, the tested form may be a part): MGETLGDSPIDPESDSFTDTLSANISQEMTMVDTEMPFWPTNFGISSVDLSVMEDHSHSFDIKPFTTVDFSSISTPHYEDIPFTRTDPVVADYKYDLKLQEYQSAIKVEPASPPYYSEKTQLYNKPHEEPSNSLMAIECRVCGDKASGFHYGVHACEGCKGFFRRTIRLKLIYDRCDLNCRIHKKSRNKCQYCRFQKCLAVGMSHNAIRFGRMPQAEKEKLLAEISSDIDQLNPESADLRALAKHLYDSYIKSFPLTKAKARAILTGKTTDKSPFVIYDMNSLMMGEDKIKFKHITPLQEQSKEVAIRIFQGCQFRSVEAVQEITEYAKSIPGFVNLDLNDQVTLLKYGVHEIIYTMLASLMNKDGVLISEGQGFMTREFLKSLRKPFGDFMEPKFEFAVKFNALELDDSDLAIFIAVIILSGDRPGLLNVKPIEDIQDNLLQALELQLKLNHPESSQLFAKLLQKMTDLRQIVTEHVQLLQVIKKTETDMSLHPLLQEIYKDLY
Sequence of human Thyroid Receptor alpha (THRa1), THRA (gene 7067) (P10827 whole entry, looked up, the tested form may be a part): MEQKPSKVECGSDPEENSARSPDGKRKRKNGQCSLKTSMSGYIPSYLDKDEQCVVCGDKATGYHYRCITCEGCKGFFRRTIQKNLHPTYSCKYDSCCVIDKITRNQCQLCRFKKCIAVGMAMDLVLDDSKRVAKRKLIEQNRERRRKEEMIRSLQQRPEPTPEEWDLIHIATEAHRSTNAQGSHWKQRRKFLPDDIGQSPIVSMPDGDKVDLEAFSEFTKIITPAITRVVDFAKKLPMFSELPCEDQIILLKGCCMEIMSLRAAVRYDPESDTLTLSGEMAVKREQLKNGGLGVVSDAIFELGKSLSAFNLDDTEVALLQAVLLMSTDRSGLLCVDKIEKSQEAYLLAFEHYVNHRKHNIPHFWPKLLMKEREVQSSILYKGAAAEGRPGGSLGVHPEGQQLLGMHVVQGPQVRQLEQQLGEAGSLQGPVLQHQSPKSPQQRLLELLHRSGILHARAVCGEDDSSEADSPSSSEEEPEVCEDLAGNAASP

What is called AC50 is the concentration giving half of the maximal activity seen. With `CCCCCCCCCc1ccc(O)cc1`, the AC50 is 15.2 µM (active) in [1]; 33.4 µM (active) and 21.6 µM (active) and 16.9 µM (active) in test [2]; 25.5 µM (active) and 33.4 µM (active) in test [3]; 15.4 µM (active) in test [4]; 11.2 µM (active) in [7]; 33.4 µM (active) and 25.1 µM (active) and 9.23 µM (active) in [8]. Moreover, the AC50 in [9] was 21.2 µM (active); in [12], 17.3 µM (active); in test [13], 14.6 µM (active); in [14], 12.3 µM (active); in [15], 14.1 µM (active); in [16], 15.5 µM (active). Moreover, in test [17], the AC50 was 16.4 µM (active). In addition, the call in [3], in [5], in test [6], in test [9], in [10] and in test [11] was inactive.

As for `O=S(=O)(O)C(F)(F)C(F)(F)C(F)(F)C(F)(F)F`, the outcome in test [1], in test [2], in test [3], in test [4], in test [7] and in [8] was inactive. The compound was called inactive in test [9], in test [18], in test [10], in [11], in test [19] and in test [12]. Further, the result in [13], in test [14], in test [16] and in test [17] was inactive.

On to `O=C(O)C(F)(F)C(F)(F)C(F)(F)C(F)(F)C(F)(F)C(F)(F)C(F)(F)C(F)(F)C(F)(F)F`, for which the AC50 in test [1] is 29.9 µM (active) and 49.3 µM (active) and 51.1 µM (active); in test [2] it was 33.4 µM (active) and 24.7 µM (active) and 23.9 µM (active); in [4], 46.5 µM (active) and 58.4 µM (active); in [7], 36.3 µM (active) and 46.6 µM (active) and 45.4 µM (active); in [8], 52.1 µM (active) and 12.9 µM (active); in [9], 45.7 µM (active) and 60.9 µM (active). Besides, the concentration at half-maximal activity (AC50) is 18.1 µM (active) and 13.4 µM (active) and 13.2 µM (active) in [20]; 18.5 µM (active) and 11.9 µM (active) and 13.4 µM (active) in test [12]; 32.5 µM (active) and 54.6 µM (active) and 52.9 µM (active) in [13]; 48.2 µM (active) and 53.7 µM (active) in [14]; 53.6 µM (active) and 47 µM (active) in [16]; 58.5 µM (active) and 52.5 µM (active) in test [17]. Also, the compound was classed as inactive in test [3], in test [4], in test [5], in test [6], in test [9] and in [18]. Also, the outcome in [10], in test [11], in test [14], in test [16] and in test [17] was inactive.

Turning to `Sc1ccccc1`, the result in [1], in test [2], in [3], in test [4], in [7] and in test [9] was inactive. Moreover, the call in [18], in [20], in test [11], in [19], in test [12] and in [13] was inactive. For the same compound, the outcome in test [14], in test [15], in [16] and in test [17] was inactive.

For the compound `O=NN(c1ccccc1)c1ccccc1`, the outcome in test [1], in test [2], in test [3], in [4], in test [8] and in test [18] was inactive. In addition, the outcome in test [19], in test [12], in test [14], in test [16] and in test [17] was inactive. Besides, the results for the AC50 in [7], in test [9] and in [20] were 6.14 µM (active), 29.9 µM (active) and 52.2 µM (active), respectively.
